BoNT F protease = inhibitors of Botulinum neurotoxin F light chain protease | Multiplex microsphere protease cleavage assay, flow cytometry | inhibition, % at 10 µM | 0.22% of 360,000 active | AID 588497; in the data active = inhibition above about 35%, passing the limit was not always enough; inconclusive = no clear call, values can overlap the other calls; also: plate controls were buffer without enzyme for full effect and enzyme alone for no effect
Anthrax LF prot = anthrax lethal factor protease inhibition; P15917; multiplex microsphere protease cleavage assay, LF; inhibition, % at 10 µM; 0.12% of 360,000 active; AID 588501; also: plate controls were buffer without enzyme for full effect and enzyme alone for no effect
BoNT A protease = inhibitors of Botulinum neurotoxin A light chain protease | inhibition, % at 10 µM | 0.17% of 360,000 active | multiplex microsphere protease substrate cleavage, flow cytometry; also: plate controls were buffer without enzyme for full effect and enzyme alone for no effect
PriA SSB inh = inhibitors of Klebsiella pneumoniae PriA binding to SSB C-terminal tail. 0.6% of 430,000 active. inhibition, % at 33 µM. AlphaScreen SSBct-PriA binding, biotinylated peptide; in the data active = inhibition mostly above about 37%, no sharp cut-off; inactive = mostly below about 20%;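 also: plate controls were negative control peptide for no effect and reference peptide for full effect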
Bead autofluor = compound fluorescence in toxin protease inhibitor counterscreen. compound autofluorescence counterscreen, microsphere flow cytometry; active compounds read high. fluorescence intensity (concentration not given with the values). 3.1% of 360,000 active. AID 624483; in the data active = fluorescence intensity above about 16000; inconclusive = no clear call, values can overlap the other calls
* = called active by the depositor; ? = inconclusive; · = no result given. An excerpt weighted towards active compounds, which were near 3.1% of everything screened. Rule as the data show it, unless noted: active = inhibition above about 30%; inconclusive = no clear call, values can overlap the other calls; inactive = below that.

SMILES	BoNT F protease	Anthrax LF prot	BoNT A protease	PriA SSB inh	Bead autofluor
CCCCOc1ccc(CN2CCCCC2)cc1	-8	-2	-1	-6	12284
Cc1noc(C)c1C(=O)NCc1ccccc1	-1	-4	0	-5	2748
C=CCn1c(Sc2nc3ccccc3o2)nc2c1c(=O)[nH]c(=O)n2C	·	·	·	-3	·
c1ccc(-n2nnnc2Sc2n[nH]c(-c3ccncc3)n2)cc1	-6	-2	-3	-2	24881*
CCn1cc(SCC(=O)Nc2ccc3c(c2)OCCO3)c2ccccc21	·	·	·	17	·
COCCNC(=O)COc1ccc(Br)cc1Cl	3	-2	0	-3	2459
COc1ccc(CCn2c(=N)c(S(=O)(=O)c3ccccc3)cc3c(=O)n4ccccc4nc32)cc1	6	2	3	-20	5759
O=C(NCc1cccc(F)c1)c1cccc2c1C(=O)c1ccc(N3CCCC3)cc1S2(=O)=O	17	12	10	-22	4444
Cc1ccc(C2CC(C(F)(F)F)n3nc(C(=O)NCc4ccco4)cc3N2)cc1 (configuration not stated)	-6	-2	?	-1	24280*
c1coc(CN2CNc3nc4ccccc4n3C2)c1	2	5	0	4	4172
COc1ccc(SCCC(=O)Nc2nnc(-c3ccno3)o2)cc1	·	·	·	-16	·
Cc1c2c(nc3ccccc13)CC(C)(C)CC2=O	-1	1	0	1	4333
Cc1cccc(N2C(=O)CC(N(C(=O)c3ccco3)c3cccc(C)c3)C2=O)c1 (configuration not stated)	-7	0	?	-1	17561*
N#C/C(=C\c1ccc2noc(-c3ccccc3)c2c1)C(=O)Nc1ccc([N+](=O)[O-])cc1	·	·	·	5	·
O=C(NCCn1ncc2c(=O)n(Cc3ccccc3F)cnc21)c1ccc(S(=O)(=O)N2CCOCC2)cc1	·	·	·	0	·
Cc1c(N=C([O-])Nc2ccc(Br)cc2)sn[n+]1C	·	·	·	0	·
CCOC(=O)c1cnc(-n2nc(C)cc2C)nc1N(CC)CC	2	-12	?	23	18780*
Cc1nn(C)c(Cl)c1NC(=O)OCc1ccc(Cl)cc1Cl	-6	-5	?	-3	23382*
COc1ccc(/C=c2\c(=O)n(Cc3ccccc3)c3nc4c(c(=O)n(C)c(=O)n4C)n23)cc1OC	·	·	·	3	·
CC(C)C(=O)Nc1ccc2oc(-c3cc(F)c(F)cc3Cl)nc2c1	0	1	-1	-27	24150*
CC(O)(CNC(=O)c1ccccc1Cl)c1ccco1 (configuration not stated)	·	·	·	0	·
O=C(OCC1OC(n2cnc3c(N(C(=O)c4ccccc4)C(=O)c4ccccc4)ncnc32)C(O)C1F)c1ccccc1 (configuration not stated)	-7	-2	-4	7	24792*
CC1(C)Cc2cccc(OCC(=O)Nc3ccc(OC(F)(F)F)cc3)c2O1	·	·	·	-27	·
O=c1[nH]c(=O)n(-c2ccccc2)c(O)c1C=CC=Nc1ccccc1	·	·	·	3	·
O=C(NCC1CCCC(CNC(=O)N2CCc3ccccc32)C1)N1CCc2ccccc21 (configuration not stated)	-1	-4	0	-1	21215*
SMILES	BoNT F protease	Anthrax LF prot	BoNT A protease	PriA SSB inh	Bead autofluor
CCOC(=O)c1cccc(NC(=O)CSc2nc3ccccc3c(=O)n2CC)c1	3	-2	-1	-11	9775
COc1cc(NC(=O)NCC(c2ccc3c(c2)CCN3C)N2CCOCC2)cc(OC)c1 (configuration not stated)	·	·	·	7	·
O=C(Nc1ccccc1C(=O)NCc1ccccc1)c1ccccc1	3	-3	2	-25	22302*
CCCCCc1nnc(N)s1	-1	-4	-1	-3	16328*
Cc1nnsc1C(=O)NCCn1ccn2nc(-c3ccco3)cc12	·	·	·	-3	·
COc1ccccc1C1CCN(C(=O)C2CCCCC2)CC1	-4	-3	-1	41*	3048
COc1ccc(CN2CCN(CC(=O)Nc3ccccc3C(=O)NC3CC3)CC2)cc1F	?	-16	-68	-8	19106*
Cc1ccc(S(=O)(=O)c2cc3c(=O)n4ccccc4nc3n(C)c2=N)cc1	5	-6	5	-1	18992*
COC(=O)c1ccccc1NC(=O)Nc1cc(C)cc(C)n1	6	-1	4	-7	21356*
CCOC(=O)c1c(NC(=O)COC(=O)c2cnc(C)cn2)sc(C(=O)N(C)C)c1C	-106	-11	-80	-6	16695*
COc1ccc(CN2C(=O)c3cccnc3C2Nc2ccc(C)cc2)cc1 (configuration not stated)	-9	2	-1	7	3688
CC(C)(C)C(=O)c1sc(Nc2ccccc2)nc1N	-7	2	0	40*	10577
CN(c1ccccc1)c1nc2ccsc2c(=O)s1	2	-1	2	-62	21828*
O=C1/C(=C\c2cc(Cl)c(O)c(Cl)c2)SC(=S)N1Cc1ccccc1	-8	18	-12	-5	17886*
Cc1nc2ccc(S(=O)(=O)Nc3ccccc3C)cc2s1	-8	-4	-5	-7	17531*
Cc1ccc(N(c2ncnc(N)c2[N+](=O)[O-])C2CCCCC2)cc1	1	0	0	-9	23258*
Cc1cc(OCC(=O)N2CCN(c3ccc4nnc(C5CC5)n4n3)CC2)cc(C)c1Cl	·	·	·	-7	·
O=C(NCCN1CCOCC1)c1ccc(-c2ccccc2)cc1	7	-1	7	-11	20391*
Cc1occc1C(=O)NCCCCc1ccccc1	-18	-1	-1	-9	5138
Cc1nc(Nc2ccc(NC(=O)c3cccs3)cc2)cc(OC(C)C)n1	·	·	·	-5	·
Cc1ccnc(-n2c(-c3ccccc3)nc3ccccc3c2=O)c1	1	0	4	-6	19731*
O=C(CSc1nnc(Cc2ccccc2)n1-c1ccccc1)NNC(=O)Cc1ccccc1	2	3	2	-1	21981*
O=C(CSc1cn(CCNC(=O)c2ccc(F)cc2)c2ccccc12)Nc1nccs1	·	·	·	1	·
CCC(CC)NC(=O)COC(=O)c1ccc(OCC(=O)Nc2ccccc2OC)c(OC)c1	7	-2	?	-9	21089*
O=C1C(=C(O)c2ccccc2)C(=O)c2ccccc21	-11	-7	-1	9	6855
SMILES	BoNT F protease	Anthrax LF prot	BoNT A protease	PriA SSB inh	Bead autofluor
CCCc1cc(-c2n[nH]c(C)c2-c2ccc(C(=O)OCC)o2)c(O)cc1O	-3	-9	2	24	19356*
CCOC(=O)CSc1ccc2nnc(-c3ccccn3)n2n1	·	·	·	90*	·
CCOC(=O)C1=C(c2ccccc2)Nc2ncnn2C1c1ccc(OC)c(OC)c1OC (configuration not stated)	-5	-6	-2	-3	9915
O=c1cc(-c2ccccc2)[nH]c2[nH]n(-c3ccccc3)c(=O)c12	-3	0	-2	8	17478*
CCOC(=O)N1CCN(C(=O)c2cc3sccc3n2C)CC1	1	-5	1	-11	19772*
CC(=O)Nc1cccc(NC(=O)CSc2nc(CC(=O)Nc3ccc(C)c(Cl)c3)cs2)c1	·	·	·	3	·
Clc1ccc(Nc2nc3ccccc3n3nnnc23)cc1	1	-3	1	-14	20275*
COc1ccc(N(C(=O)c2ccn[nH]2)C(C(=O)NC2CCCC2)c2ccc(F)cc2)cc1 (configuration not stated)	-13	0	1	-16	4014
Cc1nnc(-c2cnn(-c3ccccc3)c2N)n1Cc1ccccc1	-2	-3	-1	5	20987*
Cc1ccc([C@@H](O)CNS(=O)(=O)c2ccccc2F)o1	·	·	·	0	·
CN1C(=CC=C2C=C(I)C(=O)C(I)=C2)C(C)(C)c2ccccc21	19	55*	101*	·	3157
CCOc1cccc(-c2nnc(SCC(=O)Nc3cc(OC)cc(OC)c3)n2N)c1	-3	-2	?	0	22656*
O=C(CN1C(=O)COc2ccccc21)N1CCCC1	0	0	0	-8	3415

High-throughput results: PubChem BioAssay, several laboratories
